Source: PubChem BioAssay
Calls of active or inactive are those of the source. Unless noted, no rule for the calls is given here.

Experiments:
[1] = A549 cell viability effects, profiling panel, calcein-AM fluorescence, 48 h, basal (AID 1162); details: higher = more signal; also: test concentration not given here
[2] = adipocyte viability effects, profiling panel, cell-based, 3T3-L1 adipocytes, calcein-AM fluorescence, 48 h, basal (AID 1163); details: 3T3-L1 adipocytes viability, higher = more signal; also: test concentration not given here
[3] = HepG2 cell viability effects, profiling panel, calcein-AM fluorescence, 48 h, basal (AID 1164); details: higher = more signal; also: test concentration not given here
[4] = MM1S cell viability effects, profiling panel, calcein-AM fluorescence, 48 h, basal (AID 1165); details: higher = more signal;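 also: viability of MM1S multiple myeloma cells under basal unstimulated conditions; test concentration not given here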
[5] = basal RPMI8226 viability, no added stimulus, profiling panel, cell-based, calcein-AM fluorescence, 48 h, PK04 Diversity Set (AID 1166); details: RPMI8226 myeloma viability, higher = more signal;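 also: cells grown under basal conditions without added stimulus; test concentration not given here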
[6] = basal HepG2 mitochondrial membrane potential changes, profiling panel, cell-based, JC-1 fluorescence, 24 h, 100 nL compound (AID 1167); details: higher = more signal; also: test concentration not given here
[7] = basal 3T3-L1 adipocyte mitochondrial potential changes, profiling panel, cell-based, JC-1 fluorescence, 3T3-L1 adipocytes, 24 h, 100 nL compound (AID 1168); details: JC-1 mitochondrial fluorescence, higher = more signal, called active from +8 up or from −8 down; also: test concentration not given here
[8] = basal RPMI8226 mitochondrial membrane potential changes, profiling panel, cell-based, JC-1 fluorescence, 24 h, 100 nL compound (AID 1169); details: RPMI8226 myeloma, JC-1 mitochondrial potential fluorescence, higher = more signal; also: test concentration not given here
[9] = basal MM1S mitochondrial membrane potential changes, profiling panel, cell-based, JC-1 fluorescence, 24 h, 100 nL compound (AID 1170); details: higher = more signal; also: test concentration not given here
[10] = A549 lung cancer cell viability effects, profiling panel, resazurin fluorescence, 24 h, PK04 Diversity Set (AID 1171); details: higher = more signal, called active from +8 up or from −8 down; also: test concentration not given here
[11] = HepG2 liver cancer cell viability effects, profiling panel, resazurin fluorescence, 24 h, PK04 Diversity Set (AID 1172); details: higher = more signal; also: test concentration not given here
[12] = basal S. cerevisiae growth modulation, no modifier, primary screen, OD600, strain BY4716, 24 h, basal condition (AID 1173); details: OD600, 24 h, higher = more signal, called active from +8 up or from −8 down
[13] = MM1S myeloma cell viability, profiling panel, resazurin fluorescence, basal, 24 h, PK04 Diversity Set (AID 1174); details: higher = more signal, called active from +8 up or from −8 down;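 also: MM1S multiple myeloma cell line; test concentration not given here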
[14] = target: Dihydroorotate dehydrogenase (quinone), mitochondrial (Plasmodium falciparum (isolate 3D7)) (UniProt Q08210); assay: PfDHODH enzyme inhibitors, primary screen, biochemical, C-terminal His tag, absorbance 600 nm (AID 1175); details: DCIP absorbance 600 nm, higher = more signal, called active from +8 up or from −8 down;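 also: recombinant parasite enzyme with a five histidine tag at its C terminus; test concentration not given here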
Chain of Dihydroorotate dehydrogenase (quinone), mitochondrial (Plasmodium falciparum (isolate 3D7)) (Q08210 whole entry, looked up): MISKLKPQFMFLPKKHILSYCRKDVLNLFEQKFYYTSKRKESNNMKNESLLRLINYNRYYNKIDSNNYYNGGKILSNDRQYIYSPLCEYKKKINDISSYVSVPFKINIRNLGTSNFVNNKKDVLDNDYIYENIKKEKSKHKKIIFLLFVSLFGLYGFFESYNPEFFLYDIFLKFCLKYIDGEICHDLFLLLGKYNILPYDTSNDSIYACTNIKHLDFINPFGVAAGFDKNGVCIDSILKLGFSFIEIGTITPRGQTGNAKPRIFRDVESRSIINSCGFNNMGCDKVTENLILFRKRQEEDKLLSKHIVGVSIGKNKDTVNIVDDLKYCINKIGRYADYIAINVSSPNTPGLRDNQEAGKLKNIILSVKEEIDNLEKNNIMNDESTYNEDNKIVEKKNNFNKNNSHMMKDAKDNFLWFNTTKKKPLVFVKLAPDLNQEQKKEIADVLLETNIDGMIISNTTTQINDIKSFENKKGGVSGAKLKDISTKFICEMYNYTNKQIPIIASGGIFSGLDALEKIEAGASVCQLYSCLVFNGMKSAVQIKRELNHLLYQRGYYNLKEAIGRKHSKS

[15] = P. aeruginosa biofilm formation inhibitors, primary screen, strain PAO1, LB-PBS medium, absorbance 600 nm (AID 1176); also: test concentration not given here; details: P. aeruginosa PAO1 growth/biofilm, A600, 12 h; higher = more signal
[16] = S. cerevisiae RM11-1a growth modifiers, primary screen, strain RM11-1a, OD600, basal, 24 h (AID 1177); details: OD600, 24 h, higher = more signal, called active from +8 up or from −8 down;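 also: cultures grown under basal conditions with no added stressor; test concentration not given here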
[17] = E. coli acrAB mutant growth effects, primary screen, E. coli filamentation inducers, strain DRC39, OD650, 24 h (AID 1178); details: higher = more signal, called active from +8 up or from −8 down;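 also: growth measured as culture turbidity by optical density at 650 nm; test concentration not given here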
[18] = E. coli acrAB mutant growth effects, primary screen, E. coli filamentation inducers, strain DRC39, OD650, 48 h (AID 1179);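 also: screen aims at cell division blockers that make cells filament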; details: E. coli DRC39 delta-acrAB growth, higher = more signal, called active from +8 up or from −8 down
[19] = RPMI8226 myeloma cell viability, profiling panel, resazurin fluorescence, basal, 24 h, PK04 Diversity Set (AID 1180); details: higher = more signal;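 also: RPMI8826 multiple myeloma cell line at 5000 cells per well; test concentration not given here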
[20] = target: E3 ubiquitin-protein ligase XIAP (Homo sapiens) (UniProt P98170); assay: XIAP binders, primary screen, biophysical, small-molecule microarray, fluorescence 635 nm (AID 1181); details: small-molecule microarray binding, higher = more signal;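 also: score merges 667 nm emission and signal to noise over triplicate slides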
Chain of E3 ubiquitin-protein ligase XIAP (Homo sapiens) (P98170 whole entry, looked up): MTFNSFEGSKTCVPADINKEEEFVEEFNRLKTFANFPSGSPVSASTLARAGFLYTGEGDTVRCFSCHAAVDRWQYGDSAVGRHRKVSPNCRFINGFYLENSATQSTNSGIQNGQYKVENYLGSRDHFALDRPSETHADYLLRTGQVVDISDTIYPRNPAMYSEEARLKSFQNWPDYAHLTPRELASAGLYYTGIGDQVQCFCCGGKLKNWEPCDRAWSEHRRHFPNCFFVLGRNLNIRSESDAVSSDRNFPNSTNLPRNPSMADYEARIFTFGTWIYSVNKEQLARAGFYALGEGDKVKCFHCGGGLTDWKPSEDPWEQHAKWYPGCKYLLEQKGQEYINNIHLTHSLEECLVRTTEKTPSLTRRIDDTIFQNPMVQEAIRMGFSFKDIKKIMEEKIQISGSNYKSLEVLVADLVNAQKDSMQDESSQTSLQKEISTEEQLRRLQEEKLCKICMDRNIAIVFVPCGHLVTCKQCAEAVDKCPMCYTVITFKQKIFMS

| SMILES | z-score [1] | z-score [2] | z-score [3] | z-score [4] | z-score [5] | z-score [6] | z-score [7] | z-score [8] | z-score [9] | z-score [10] | z-score [11] | z-score [12] | z-score [13] | composite z-score [14] | z-score [15] | z-score [16] | z-score [17] | z-score [18] | z-score [19] | composite z-score [20] |
| --- | --- | --- | --- | --- | --- | --- | --- | --- | --- | --- | --- | --- | --- | --- | --- | --- | --- | --- | --- | --- |
| COC(=O)CC=C[C@@H](C)[C@@H](C=NO[C@H](C)c1cn([C@H](CO)Cc2ccccc2)nn1)OC | -0.0647 | 0.304 | -0.458 | 0.209 | 0.0397 | -0.741 | -1.24 (inactive) | 0.923 | 1.74 | 0.556 (inactive) | 0.167 | -0.285 (inactive) | -0.242 (inactive) | -0.184 (inactive) | 0.368 (inactive) | -0.212 (inactive) | 0.0343 (inactive) | -0.265 (inactive) | 0.261 | -0.142 |
| CC(C)(C)N1C(=O)[C@H]2[C@H]3[C@H](O)C=CC(=O)[C@@H]3CC[C@H]2C1=O | -0.269 | 0.815 | 0.282 | 0.326 | 0.311 | 0.102 | -0.211 (inactive) | -0.0172 | 1.19 | 0.0796 (inactive) | 0.136 | 1.48 (inactive) | 0.469 (inactive) | 0.237 (inactive) | -0.118 (inactive) | 0.846 (inactive) | -0.278 (inactive) | -0.231 (inactive) | 0.467 | -0.102 |
| CC(C)CCN1CCc2nc(COc3ccccc3)c3c(c2C1)CO[C@@H](C)C3 | -0.304 | -0.225 | 0.665 | 0.246 | -0.396 | 1.66 | -0.000112 (inactive) | -0.724 | 1.09 | -0.0622 (inactive) | -0.226 | -0.83 (inactive) | 0.291 (inactive) | 0.0368 (inactive) | 0.462 (inactive) | 0.288 (inactive) | 1.1 (inactive) | -0.341 (inactive) | 0.327 | -0.161 |
| C#CCCCON=C1C[C@@H](O)[C@@H](O)[C@@H]2[C@@H]3C(=O)N(CC)C(=O)[C@@H]3CC[C@@H]12 | -0.36 | -0.843 | 0.075 | 0.0133 | 0.338 | -0.836 | -1.26 (inactive) | -0.0744 | -0.312 | -0.526 (inactive) | -0.245 | 0.961 (inactive) | -0.529 (inactive) | -0.367 (inactive) | 0.07 (inactive) | 0.375 (inactive) | 0.0322 (inactive) | -0.569 (inactive) | -0.244 | -0.0473 |
| COC(=O)CC=C[C@@H](C)[C@@H]1C=C[C@H](O)[C@@H](CO)O1 | -0.864 | -1.02 | -0.008 | 0.667 | -0.932 | 0.295 | -0.875 (inactive) | -0.229 | -0.433 | -0.554 (inactive) | -0.118 | 0.626 (inactive) | -3.24 (inactive) | 0.35 (inactive) | 0.274 (inactive) | 0.86 (inactive) | 0.439 (inactive) | 0.483 (inactive) | -1.28 | 0.0727 |
| CC[C@@H](c1ccccc1)n1c(=O)n2n(c1=O)[C@H]1[C@H](O)[C@@H]3O[C@@H]3C(=NOC[C@@H](O)COCc3ccco3)[C@H]1CC2 | -0.335 | -0.193 | -0.378 | -0.0533 | -0.736 | -1.44 | -0.368 (inactive) | -0.465 | 0.432 | 0.0367 (inactive) | -0.466 | 0.626 (inactive) | -0.617 (inactive) | -0.337 (inactive) | -0.613 (inactive) | -1.11 (inactive) | 0.243 (inactive) | 0.047 (inactive) | -0.257 | -0.117 |
| C[C@@H]1CC[C@H]2C(=O)O[C@@H](COc3ccc(C(C)(C)C)cc3)CN2[C@@H]1c1ccc(Br)cc1 | 0.373 | 1.03 | 0.843 | -2.33 | -0.391 | -1.05 | -0.391 (inactive) | -0.509 | 0.291 | 1.99 (inactive) | 0.937 | -0.752 (inactive) | 0.23 (inactive) | -0.184 (inactive) | -0.291 (inactive) | -0.176 (inactive) | 0.095 (inactive) | 0.408 (inactive) | 1.06 | 0.072 |
| CCN1C(=O)[C@H]2[C@H]3[C@H](O)[C@H](O)CC(=O)[C@@H]3CC[C@H]2C1=O | 0.111 | 0.0891 | 0.0082 | -0.681 | 0.177 | 0.231 | 0.55 (inactive) | -0.0467 | -0.22 | -0.561 (inactive) | -0.309 | -0.553 (inactive) | -0.399 (inactive) | -0.308 (inactive) | -0.72 (inactive) | -0.162 (inactive) | -0.307 (inactive) | -0.164 (inactive) | -0.752 | 0.112 |
| CCOC(=O)[C@H](CC(C)C)NC(=O)CCC1CC(OC(=O)NCCc2ccc(F)cc2)CC2(CCCC(COC(=O)NCCc3ccc(Cl)cc3)O2)O1 (stereo not given in full) | -0.977 | 0.248 | -0.49 | 0.73 | -1.23 | -1.04 | 0.133 (inactive) | -0.0969 | -0.232 | 0.608 (inactive) | 0.182 | 0.0981 (inactive) | -0.0687 (inactive) | -0.188 (inactive) | 0.213 (inactive) | -0.596 (inactive) | -0.0646 (inactive) | -0.617 (inactive) | 0.48 | -0.247 |
